HCV inhibitor = HCV inhibition. actives 3.4% (n = 340,000). Potency, µM (highest dose often 41.8 µM), usual class: inhibitors. Huh7.5.1 HCVcc-Cre infection, luciferase reporter, 44 h; active = well fitted inhibition curve with a large enough effect; inconclusive = small, poorly fitted or top-dose-only effect, or another doubt; inactive = no such curve, though single readings can be large or run the other way
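Reporter virus HCVcc-Cre (~0.5 moi) infects cells exposed to compound; seeding density 1,000 cells/well with 4 h settling beforehand. Luminescence, 15 sec read, taken 44 h post-infection following a 15 min RT substrate incubation.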
SARS PLP yeast = inhibitors of SARS-CoV papain-like protease in yeast | S. cerevisiae expressing SARS-CoV PLpro, growth rescue | Potency, µM (titrated, usually from 32.9 µM), most hits filed as activators | actives 0.19% (n = 330,000) | AID 485353; calls by dose curve; note: nearly all actives have a fitted effect of over 55% in size
HCMV antiviral = human cytomegalovirus inhibition. HFF cells, HCMV-luciferase reporter, 72 h; stronger effect = lower value. activity change, negative = inhibition, % at 57.5 µM. actives 4.5% (n = 410,000). AID 1259415; in the data active = activity change below about -60%; inconclusive = no clear call, values can overlap the other calls; inactive = above about -39%
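After 16 h attachment at 37C, HFF cells received test compound and HCMV-luciferase (1 PFU/cell); reporter luminescence read 72 h later, data normalized against buffer-only and known inhibitor Salinomycin.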
Lassa entry inh = inhibitors of Lassa virus binding or cell entry. Lassa virus pseudotype entry inhibition, cell reporter. AID 540256. Potency, µM (titrated, usually from 37.9 µM), most hits filed as inhibitors. actives 1.2% (n = 300,000); calls by dose curve; tested in HEK293 cells; note: nearly all actives have a fitted effect of over 50% in size
MARV entry inh = Marburg virus entry inhibition. Marburg virus pseudotyped entry inhibition, cell reporter. Potency, µM (doses to about 37.8 µM), actives largely listed as inhibitors. actives 1.8% (n = 300,000); calls by dose curve; tested in HEK293 cells
FMDV inh = foot and mouth disease virus antiviral activity; Potency, µM (series often up to 57.9 µM), usual class: inhibitors; actives 1.2% (n = 410,000); FMDV antiviral cell-based qHTS; calls by dose curve; tested in HEK293T cells; note: read-out not given here; nearly all actives have a fitted effect of over 45% in size
Hits are given with their value; . = inactive; ? = inconclusive; / = no result shown; ! = not confirmed by another sample; [ ] = dose if it differs, or a comment. Only some compounds are listed: those with a hit (about 8% of all), similar ones and a draw of the others.

SMILES | HCV inhibitor | SARS PLP yeast | HCMV antiviral | Lassa entry inh | MARV entry inh | FMDV inh
CC(C)=NOc1cc(NC(=O)CCl)cc([N+](=O)[O-])c1 | 25µM | . | -83 | 18µM | 23µM | 7.9µM
Cc1cccc(N2CCN(CC(=O)Nc3ccc(S(=O)(=O)N4CCOCC4)cc3)CC2)c1C | 10µM | . | -66.8 | / | / | ?
N#Cc1ccsc1NC(=O)CCc1ccccc1 | ? | . | . | / | ? | .
Cc1nn(-c2ccccc2)c2c1cc1c(=O)[nH]c(=O)nc-1n2-c1cccc(Cl)c1 | / | / | . | . | . | .
CCS(=O)(=O)NCc1c(C)ncc2c1CCN(C(=O)c1csc(-c3cccs3)n1)C2 | / | / | / | / | / | .
COc1cc(NC(=O)C2CC(c3cccc(Br)c3)=NO2)cc(OC)c1OC (stereo unspecified) | . | . | . | ? | ? | .
COc1ccccc1Nc1nc(NCc2ccco2)c2ccccc2n1 | ? | . | -99 | . | ? | ?
Cc1ccc(NC(=O)CSc2nc3ccc(NC(=O)COc4ccc(C)cc4)cc3s2)cc1 | / | / | . | . | . | .
COc1ccc(N2CCN(C(=O)CSc3nnc(-c4cc5ccccc5cc4O)n3C)CC2)cc1 | ? | . | -67 | . | . | 25µM
Cc1c(C(=O)Nc2ccc(F)c(F)c2)oc2ccc(S(=O)(=O)N3CCCCC3)cc12 | 6.3µM | . | . | . | ? | 14µM
CC(=O)NC(c1ccc(Cl)cc1)c1ccc2cccnc2c1O (stereo unspecified) | 4.47µM | / | -98.6 | / | / | .
Cc1ccc(/C=C2\C(=O)NC(=S)N(c3ccc(F)cc3)C2=O)o1 | . | . | . | / | / | 31.6µM
CCCCNc1c(-c2ccc(SC(C)CC)c(OC)c2)nc2ccc(Cl)cn12 (stereo unspecified) | . | . | . | / | / | .
Cc1ccc(-n2cc(-c3ccccc3)c3c(=O)[nH]cnc32)cc1 | . | . | . | 15µM | . | .
O=C(CSc1ncnc2sc3c(c12)CCCC3)N1CCC(c2noc3ccc(F)cc23)CC1 | 11µM! | . | . | . | ? | .
Cc1cc2nc(C3CCCCC3)c(Cc3cccc(Cl)c3)n2c(C)c1Br | / | / | . | / | / | .
CCOC(=O)c1c(NC(=O)CCN2CCOCC2)sc(C)c1-c1ccccc1 | 25µM | . | . | 3.2µM | ? | ?
COc1cc(Cn2c(=O)sc3ccccc32)ccc1OCCC(C)C | / | / | . | . | . | .
Cc1ccc(-c2nnc(N3CCOCC3)c3ccccc23)cc1S(=O)(=O)NCC1CCCO1 (stereo unspecified) | . | . | -94.6 | . | . | .
CCCc1cc(CN(C)C(=O)c2ccc(OC3CCN(C(C)=O)CC3)c(OC)c2)[nH]n1 | / | / | . | / | / | .
COc1ccc2c(c1)[C@@H](NC(=O)OCc1ccccc1)[C@H](C)[C@@H](c1ccccc1)N2C(=O)Nc1ccc(C(F)(F)F)cc1 | / | / | . | / | / | /
O=c1cc(-c2c(F)c(F)c(F)c(F)c2F)oc2ccccc12 | 5µM | . | ? | ? | 18µM | /
CCCCC(=O)N(C)c1c(CC)nc2c(OCc3cc(Cl)cc(Cl)c3)cccn12 | / | / | . | / | / | .
COc1cc(O)c(CC=C(C)C)c(O)c1C(=O)CCc1ccc(O)cc1 | 0.708µM | . | . | / | / | .
Cc1nnsc1C(=O)NC1CCCc2c1cnn2-c1cc(F)cc(F)c1 (stereo unspecified) | / | . | . | . | . | .
SMILES | HCV inhibitor | SARS PLP yeast | HCMV antiviral | Lassa entry inh | MARV entry inh | FMDV inh
CCSC1=N/C(=C\c2ccc3c(c2)OCO3)C(=O)S1 | . | . | . | . | . | .
CC(C)CCn1nnnc1CN1CCN(C(c2ccccc2)c2ccccc2)CC1 | ? | . | . | / | / | ?
Cc1ccc(C2CC(C(F)(F)F)n3nc(C(=O)NCc4c(C)nn(C)c4C)c(Cl)c3N2)cc1 (stereo unspecified) | 8.91µM | . | ? | ? | 11.6µM! | 25.1µM
CNC(CC(=O)c1ccc([N+](=O)[O-])cc1)C(Cl)(Cl)Cl (stereo unspecified) | . | . | / | ? | ? | 32µM
CCS(=O)(=O)c1ncc(Cl)c(C(=O)Nc2c(C(=O)Nc3cccc(C)c3)oc3ccccc23)n1 | / | / | . | ? | . | .
O=C(c1cccc(Cl)c1)N1CCC(=O)N(C(COCc2cccc(Cl)c2)Cc2ccccc2)CC1 (stereo unspecified) | ? | . | . | 15µM | . | .
Cc1ccc(Cl)cc1N1CCN(C(=O)c2cc3c(=O)[nH]c4ccccc4c3n2C)CC1 | 8.9µM! | . | -95 | ? | 5.6µM! | 7.9µM
CCC(CC)NC(=O)Nc1cccc(C)c1C | . | . | . | / | / | .
CCOC(=O)c1cnc(-n2nc(C)cc2C)nc1NNc1ncc(-c2ccccc2)cn1 | ? | . | / | ? | 11µM | .
CCOC(=O)c1c(C)oc2c1C(=O)c1ccccc1C2=O | 5.62µM | . | . | ? | ? | .
Cc1cc(C)nc(N2CCN(S(=O)(=O)c3ccc(F)cc3)CC2)n1 | . | . | . | / | / | .
Cc1ccnc(NC(=O)c2cc3ccccc3o2)c1 | . | . | . | ? | 1.1µM | 28µM
COc1cccc(-n2cc(C(=O)NCc3ccc(C)cc3)c3ccccc3c2=O)c1 | / | / | . | . | / | .
COc1ccc2nc(NC(=O)Nc3cccc4ccccc34)sc2c1 | . | . | -76 | . | . | .
CC(=O)n1cc(Nc2ccc([N+](=O)[O-])cc2)c2ccccc21 | . | . | . | . | . | .
Cc1ccc(C2(C)NC(=O)N(CC(=O)Nc3cc(S(=O)(=O)N4CCOCC4)ccc3C)C2=O)cc1 (stereo unspecified) | . | . | -101 | . | . | .
O=[N+]([O-])c1ccc(CSc2ncnc3c2ncn3C2OC(CO)C(O)C2O)cc1 (stereo unspecified) | / | / | / | / | / | .
Cc1cc(NC(=O)Cn2cc([N+](=O)[O-])cn2)n(Cc2ccc(F)cc2)n1 | . | . | . | . | . | .
Cn1c(SCC(=O)N2CCN(c3ccccc3)CC2)nnc1-c1ccccc1 | ? | . | . | . | . | ?
CCC(C)NC(=O)Nc1ccc(F)c(Cl)c1 (stereo unspecified) | . | . | -61.8 | . | . | .
COc1ccccc1N1C(=O)CC1(C#N)c1ccc(OCc2ccccc2)cc1 (stereo unspecified) | . | . | . | ? | ? | .
CCC(=NC(C)c1ccccc1)c1c(O)n(C)c(=O)n(C)c1=O (stereo unspecified) | 5.6µM | . | ? | ? | ? | 13µM
O=C(Nc1nnc(S(=O)(=O)N2CCc3ccccc32)s1)c1cccc(Cl)c1 | / | / | . | . | / | ?
CCc1nn2c(-c3ccco3)ccnc2c1-c1ccccc1 | / | / | . | . | ? | .
COC(=O)[C@]12C[C@H](CC(=O)NCc3cccs3)C(=O)N(Cc3ccc4c(c3)OCO4)C1=C[C@H](COCc1ccccc1)O[C@@H]2C | / | / | . | / | / | /
O=C(NCC1CC1)c1nnc2n1CCN(C(=O)c1cccc3c1OCCO3)C2 | / | / | . | / | / | /

Screening results deposited in PubChem BioAssay by National Center for Advancing Translational Sciences (NCATS).
